The results in this text go back to PubChem BioAssay (NCI).

Test in all cases: NCI-60 one-dose screen, 48 h (100 = growth as untreated, 0 = no growth, -100 = all killed)
Holding throughout (details): 10 µM unless noted

Experiment [1] deals with HCT-15 colon.
For experiment [2], the system named is HT29 colon.
The test system of experiment [3] is SNB-75 CNS.
The subject of experiment [4] is SNB-19 CNS.
Experiment [5] relates to U251 CNS.
Experiment [6] has as its system PC-3 prostate.
In experiment [7] the test system is SK-MEL-5 melanoma.
Experiment [8] has as its system UACC-62 melanoma.
The subject of experiment [9] is LOX IMVI melanoma.
In experiment [10] the test system is SK-MEL-28 melanoma.
In experiment [11] the test system is SK-MEL-2 melanoma.
The test system of experiment [12] is EKVX NSCLC.
Experiment [13] deals with SN12C renal.
Experiment [14] concerns UO-31 renal.
The subject of experiment [15] is TK-10 renal.
The subject of experiment [16] is ACHN renal.
The test system of experiment [17] is CAKI-1 renal.
Experiment [18] has as its system A498 renal.
Experiment [19] deals with CCRF-CEM leukemia.
Experiment [20] concerns MOLT-4 leukemia.

This is part of a sample that, as a whole, favours compounds with a hit. Of some 83,000 tested, about 20% had one in any assay.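 Treatment: one concentration, 48 hours, 96-well format. Scoring: percent growth, with anything below 10 considered active.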 Values without a mark were called inactive. The source made the active and inactive calls.

As to `CCCn1cnc2c(c1=N)C(c1ccc(OC)cc1)c1sc3c(C)cccc3c1O2` (stereo not given), the growth in experiment [1] is 14.6%; in experiment [2], 7.24% (active); in experiment [3] it was 17.8%; in experiment [4], 24%; in [5], 20.6%; in experiment [6] it was 6.95% (active). The growth in experiment [7] was 40.3%; in experiment [8], 14.3%; in experiment [9], 25.1%; in experiment [10] it was 53.9%; in experiment [11], 36.9%; in experiment [12], 40.9%. Moreover, the growth in experiment [13] is 19%; in [14], 27.2%; in [15], 94.2%; in experiment [16], 31.8%; in [17], 25.8%; in experiment [18] it was -21.4% (active). Besides, the growth in [19] is 3.52% (active); in experiment [20], 17%.

On to `NS(=O)(=O)c1ccc(Nc2nc(SCc3ccccc3)nc3ccccc23)cc1`, for which the growth in experiment [1] is 39.1%; in experiment [2], 41%; in experiment [3], 70.5%; in [4], 78.2%; in experiment [5], 60.1%; in experiment [6], 54.1%. The growth in experiment [7] was 49.8%; in experiment [8] it was 70%; in [9], 52.3%; in [10], 91.6%; in experiment [11], 92.4%; in experiment [12] it was 77.7%. In addition, the growth is 65.1% in experiment [13]; 46.9% in experiment [14]; 81.5% in [15]; 62% in [16]; 49.1% in experiment [17]; 48.5% in experiment [18]. For the same molecule, the growth in experiment [19] was 41.8%; in [20], 43.9%.

Take `CC(=O)N(C)C1CCc2c(sc(NC(=O)c3ccc(C(C)(C)C)cc3)c2C(N)=O)C1` (stereo not given): the growth is 57.1% in [1]; 77.7% in experiment [2]; 39.2% in experiment [3]; 74.7% in [4]; 51.8% in experiment [5]; 45.9% in [6]. Besides, the growth in [7] was 91.7%; in experiment [8], 85.7%; in experiment [9], 29.5%; in experiment [10], 80%; in [11], 103%; in [12], 75.5%. The growth in experiment [13] is 71.1%; in [14], 89%; in experiment [15], 106%; in experiment [16] it was 97.7%; in experiment [17] it was 64.8%; in experiment [18], 80%. Further, the figures for the growth in experiment [19] and in experiment [20] were 69.3% and 75.2%, respectively.

On to `CCNC(=O)N1CCc2cc(OC)c(OCCc3ccc(OC)nc3)cc2C1c1ccc(OC)cc1C` (stereo not given), for which the growth in experiment [1] is 14%; in experiment [2], 5.66% (active); in experiment [3], 25.9%; in experiment [4], 34.5%; in experiment [5], 26.2%; in experiment [6] it was 37.8%. Also, the growth was 23.6% in [7]; 22.7% in experiment [8]; 7.09% (active) in [9]; 43.9% in [10]; 30.1% in experiment [11]; 61.8% in experiment [12]. Also, the growth in experiment [13] was 44.8%; in [14], 40.3%; in [15], 59.9%; in [16] it was 32.2%; in [17] it was 33.7%; in [18], 14.1%. In addition, the growth is 39.3% in [19] and 25.8% in [20].

Turning to `C#CCNC1CCC(c2csc(C#C)n2)=C1C` (stereo not given), the growth in [1] was 96.6%; in experiment [2] it was 50.7%; in [3], 113%; in [4], 90.6%; in experiment [5], 4.13% (active); in experiment [6], 80.8%. The growth in experiment [7] was 90%; in [8] it was 76.8%; in experiment [9] it was -90.7% (active); in experiment [10], 97%; in experiment [11], 101%; in experiment [12], 24.8%. The growth was 65.4% in experiment [13]; 44.7% in experiment [14]; 130% in [15]; -88.2% (active) in [16]; 58.3% in experiment [17]; 118% in experiment [18]. In addition, the values for the growth in experiment [19] and in experiment [20] were -9.98% (active) and 84.7%, respectively.

As for `CC(C)(C)c1ccc(C(=O)Nc2nc3ccc(O)cc3s2)cc1`, the growth in [1] was -5.95% (active); in [2], 2.02% (active); in [3], 96.2%; in experiment [4] it was 63.5%; in [5] it was 59.1%; in [6], 50.1%. Moreover, the growth in [7] was 37.5%; in [8], 45.1%; in experiment [9], 10.4%; in experiment [10], 47.1%; in [11], 71.4%; in experiment [12], 47.5%. The growth in experiment [13] was 53.5%; in experiment [14], 25.5%; in [15], 74.9%; in [16] it was 39%; in experiment [17], 15.1%; in experiment [18], 48.7%. The results for the growth in [19] and in experiment [20] were 41.9% and 33%, respectively.

Turning to `Cc1cccc2c3c(sc12)C(c1ccc(Cl)cc1)c1c(nc(CC(=O)Nc2ccccc2)[nH]c1=O)O3` (stereo not given), the growth is 47.5% in experiment [1]; 73.6% in experiment [2]; 30.8% in experiment [3]; 64.5% in experiment [4]; 54.2% in experiment [5]; 43.3% in [6]. The growth in experiment [7] was 91.7%; in [8] it was 27%; in experiment [9], 56.1%; in [10], 56.5%; in [11] it was 68.4%; in experiment [12], 63.7%. For the same molecule, the growth in experiment [13] is 71.9%; in experiment [14], 50.9%; in experiment [15] it was 132%; in [16] it was 47.3%; in [17], 41.1%; in experiment [18] it was 41.5%. The results for the growth in [19] and in [20] were 59% and 83.4%, respectively.

For `Cc1ccc(NC(=O)c2ccc(CN3CCOCC3)c(C(F)(F)F)c2)cc1Oc1ccc(-c2[nH]nc3ncnc(N)c23)cc1`, the growth in experiment [1] is 40.5%; in [2], 37%; in [3] it was 112%; in experiment [4], 95.5%; in experiment [5], 66.9%; in experiment [6], 43.4%. Moreover, the growth in [7] is 16.3%; in experiment [8] it was 19.4%; in experiment [9], 59.1%; in experiment [10], 47.8%; in experiment [11], 59.6%; in experiment [12], 65.6%. Further, the growth in experiment [13] is 82.3%; in experiment [14], 54.6%; in experiment [15], 80%; in [16], 58.2%; in experiment [17], 39.2%; in [18] it was 87.3%. For the same molecule, the growth is 47.8% in experiment [19] and 46.3% in experiment [20].
